Values joined by “and” are separate entries in the source; they are usually repeats but may differ in a detail not shown here. Identical values can stand only once. Results filed as inconclusive are left out. Active and inactive are the calls of the source. Unless noted, the call rests on the fitted dose curve; in most records, active means well fitted curve in the direction sought with a large enough effect; inconclusive means small, poorly fitted or top-dose-only effect, or another doubt; inactive means no such curve, though single readings can be large; an effect the other way counts as inactive or inconclusive.

The target of test [1] is Alpha-galactosidase A (Homo sapiens) (UniProt P06280). Kind of test: Counterscreen for Glucocerebrosidase Inhibitors: qHTS Assay for Human alpha-Galactosidase at pH 4.5 (AID 992). Further: 0% is about no effect. The following applies: purified enzyme, fluorogenic substrate; series mostly up to 76.9 µM. An outline of the steps: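 Each compound is preincubated briefly with 2 nM enzyme before substrate addition (80 uM); plates then sit 20 min at ambient temperature, are quenched with 1M NaOH/1M glycine, and read fluorometrically.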
In general terms: Counterscreens check selectivity or assay interference.

The target in test [2] is alpha-glucosidase (Oryza sativa, rice) (UniProt Q653V4). Kind of test: Counterscreen for Glucocerebrosidase Inhibitors: qHTS Assay for Rice alpha-Glucosidase at pH 5.0 (AID 997).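 Further: 0% = full activity with enzyme and -100% = basal without enzyme.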 The conditions noted are these: rice alpha-glucosidase enzyme activity; series mostly up to 76.9 µM. The gist of the method: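 Endpoint fluorogenic assay at pH 5.0: compounds (0.7 nM to 77 uM) titrated against 4 nM rice enzyme and 400 uM 4-MU-alpha-glucoside for 20 min at room temperature; NaOH/glycine stop, read ex 365/em 440 nm, Hill-fitted AC50.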

Test [3] is described as follows: qHTS Assay for Lipid Storage Modulators (AID 1519; calls by dose curve; on activity change, negative = inhibition: on the % scale 0 is the no-effect control and ±100 the full control effect). The following applies: Drosophila S3 cells, BODIPY lipid droplet/cell ratio, laser cytometry, cells loaded with oleic acid. An outline of the steps: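 Cells seeded at 5,000 per well were treated with compounds over a concentration series and loaded with oleic acid (400 uM, as added). Lipid droplet fluorescence (488 nm excitation, 500-530 nm channel) was read by laser-scanning cytometry and normalized to 20 uM Triacsin C.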

In test [4] the target is DNA repair nuclease/redox regulator APEX1 (Homo sapiens) (UniProt P27695). Kind of test: qHTS Validation Assay for Inhibitors of the Human Apurinic/apyrimidinic Endonuclease 1 (APE1) (AID 1705;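 further: TAMRA fluorescence gain over two minutes as APE1 cuts a quenched THF abasic duplex; on the % scale 0 is the no-effect control and ±100 the full control effect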). The following applies: purified APE1 endonuclease activity, fluorescence, titration; series mostly up to 57.1 µM. An outline of the steps:
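Human APE1 was preincubated with compound for 15 min at room temperature, then 50 nM (final) THF-abasic double-stranded DNA substrate bearing 5'-TAMRA and 3'-BHQ-2 was added. Incision-driven fluorescence rise (ex 525/em 598 nm) was read kinetically.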

Test [5] is described as follows: Counterscreen for APE1 Inhibitors: Fluorescent Dye Displacement Validation Assay (AID 1707).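 Further: plate controls were ThO with dsDNA and no compound for no effect and ThO without dsDNA for full effect.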 The following applies: fluorescent dye displacement from DNA; series mostly up to 57.1 µM. The gist of the method: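 Loss of Thiazole Orange fluorescence marks promiscuous DNA binders. The dye (250 nM) is mixed with 50 nM abasic-site dsDNA in pH7.5 Tris buffer containing MgCl2, then compounds are added and emission is read once.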

Test [6] addresses Endonuclease 4 (Escherichia coli (strain K12)) (UniProt P0A6C1). As to the kind of experiment: Counterscreen for APE1 Inhibitors: qHTS Validation Assay for Inhibitors of Endonuclease IV (AID 1708). Further: on the % scale 0 is the no-effect control and ±100 the full control effect. The following applies: E. coli endonuclease IV, DNA cleavage fluorescence; series mostly up to 57.1 µM. The gist of the method:
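Incision of a double-stranded 50 nM TAMRA/BHQ-2 abasic substrate was followed kinetically (525/598 nm, reads every 60 s) after 15 min enzyme–compound preincubation with 2 nM EndoIV in pH 7.5 Tris buffer with MgCl2, DTT and Tween-20; concentration-response format.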

Test [7] is described as follows: qHTS for differential inhibitors of proliferation of Plasmodium falciparum line 7G8 (AID 1815).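 Further: parasite growth measured after three days of incubation.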 Further: potency means the concentration at half of the fitted maximal effect.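 On activity change, negative = inhibition: plate controls were vehicle wells for no effect and reference inhibitor wells for full effect.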 The conditions noted are these: Plasmodium falciparum 7G8 proliferation inhibition; series mostly up to 28.7 µM.
Test [8] can be described thus: qHTS for differential inhibitors of proliferation of Plasmodium falciparum line GB4 (AID 1816).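 Further: parasite growth measured after 72 h incubation.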 Further: potency means the concentration at half of the fitted maximal effect.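 On activity change, negative = inhibition: 0% = vehicle DMSO and -100% = reference inhibitor.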 The following applies: Potency: Plasmodium falciparum GB4 proliferation inhibition; series mostly up to 28.7 µM. In general terms: In qHTS, concentration-response curves come from the screen itself.
Test [9] can be described thus: qHTS for differential inhibitors of proliferation of Plasmodium falciparum line 3D7 (AID 1876). Further: potency means the concentration at half of the fitted maximal effect. The following applies: P. falciparum 3D7 proliferation inhibition; series mostly up to 28.7 µM.
Where [10] appears, read: measured here: cell count channel max response.
Setting [11] is: measured here: lipid channel max response.

Sequence of Alpha-galactosidase A (Homo sapiens) (P06280 whole entry, looked up): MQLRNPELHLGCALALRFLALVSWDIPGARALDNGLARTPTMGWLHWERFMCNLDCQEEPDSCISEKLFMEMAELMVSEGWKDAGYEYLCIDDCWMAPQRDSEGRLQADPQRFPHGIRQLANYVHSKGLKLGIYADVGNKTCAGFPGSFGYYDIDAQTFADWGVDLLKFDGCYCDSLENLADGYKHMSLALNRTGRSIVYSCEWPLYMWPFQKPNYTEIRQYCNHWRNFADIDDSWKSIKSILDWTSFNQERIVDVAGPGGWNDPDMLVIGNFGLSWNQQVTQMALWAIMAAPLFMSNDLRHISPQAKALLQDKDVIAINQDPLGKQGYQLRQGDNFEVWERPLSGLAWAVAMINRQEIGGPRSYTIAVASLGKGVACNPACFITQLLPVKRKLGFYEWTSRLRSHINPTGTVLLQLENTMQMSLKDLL
Sequence of DNA repair nuclease/redox regulator APEX1 (Homo sapiens) (P27695 whole entry, looked up): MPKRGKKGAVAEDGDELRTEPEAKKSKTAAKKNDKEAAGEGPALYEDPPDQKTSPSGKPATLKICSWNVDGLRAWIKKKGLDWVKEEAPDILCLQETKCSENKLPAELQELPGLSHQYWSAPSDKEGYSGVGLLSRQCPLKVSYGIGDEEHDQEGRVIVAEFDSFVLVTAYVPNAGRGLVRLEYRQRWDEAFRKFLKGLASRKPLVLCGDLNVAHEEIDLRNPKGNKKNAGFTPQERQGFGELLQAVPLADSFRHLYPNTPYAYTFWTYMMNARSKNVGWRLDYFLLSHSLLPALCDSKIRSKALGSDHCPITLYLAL

`CCN1CCc2nc(N)oc2CC1`: the outcome in [1], in test [2] and in test [5] was inactive. Besides, the activity change, negative = inhibition in test [3] (at 57.5 µM (top of the series)) is 0.659% (inactive). Further, the max response is -8.22% in test [3] (setting [10]) and -7.55% in [3] (setting [11]). Also, the Potency entry in test [4], in [6], in test [7], in test [8] and in test [9] was “inactive” throughout.

Regarding `c1cc(CN2CCCCC2)cc(OCCCNc2nc3ccccc3s2)c1`, the compound was classed as inactive in test [1], in test [2] and in [5]. Also, the activity change, negative = inhibition in test [3] (at 57.5 µM (top of the series)) was -4.93% (inactive). The max response came to 18.9% in test [3] (setting [10]) and 13% in test [3] (setting [11]). Moreover, in test [4], the Potency result is “inactive”. In addition, the Potency is 7.08 µM (active) in test [7], 6.31 µM (active) in [8] and 2.51 µM (active) in [9].

`CN(C)C/C=C(/c1ccc(Br)cc1)c1cccnc1`: the Potency entry in [4] and in test [6] was “inactive” each time. In addition, the result in [5] was inactive. Also, the Potency in [7] was 7.08 µM (active); in test [8] it was 12.6 µM (active); in test [9], 10 µM (active).

Regarding `COc1ccc([C@@H]2Sc3ccccc3N(CCN(C)C)C(=O)[C@@H]2OC(C)=O)cc1`, the Potency result in test [4] and in [6] was “inactive” in each case. Further, in [5], the compound was called inactive.

On to `CC(C)(C)NCC(O)c1cc(O)cc(O)c1` (configuration not stated), for which the Potency result in test [4], in test [6], in [7], in test [8] and in test [9] was “inactive” in each case. Also, in test [5], the compound was classed as inactive.

Take `CO[C@@]1(NC(=O)CSCC#N)C(=O)N2C(C(=O)O)=C(CSc3nnnn3C)CS[C@@H]21`: the activity change, negative = inhibition in [3] (at 57.5 µM (top of the series)) is 0.161% (inactive). Besides, the max response in [3] (setting [10]) was -28.1%; in test [3] (setting [11]) it was -28.4%. In addition, the Potency entry in test [4], in test [7], in [8] and in test [9] was “inactive” each time. Besides, the call in test [5] was inactive.

Turning to `CCCN(CCC)C(=O)C(CCC(=O)O)NC(=O)c1ccccc1` (configuration not stated), the activity change, negative = inhibition in [3] (at 57.5 µM (top of the series)) was 2.72% (inactive). Also, the results for the max response in test [3] (setting [10]) and in test [3] (setting [11]) were 19.5% and 23.3%, respectively. The Potency entry in [4], in test [7], in test [8] and in test [9] was “inactive” each time. Further, the compound was classed as inactive in [5].

Take `OC(CCN1CCCCC1)(c1ccccc1)C1CCCCC1` (configuration not stated): the activity change, negative = inhibition in [3] (at 57.5 µM (top of the series)) is 1.74% (inactive). Besides, the figures for the max response in test [3] (setting [10]) and in test [3] (setting [11]) were -10.4% and -6.71%, respectively. The Potency result in test [4] and in test [6] was “inactive” each time. Besides, in test [5], the outcome was inactive. Also, the Potency in [8] and in [9] was 10 µM (active) each time.

As for `C[C@]12CCC(=O)C=C1CC[C@@H]1[C@@H]2CC[C@@]2(C)[C@H]1CC[C@]2(O)C(=O)CO`, the outcome in test [1], in test [2] and in test [5] was inactive. Besides, the activity change, negative = inhibition in test [3] (at 57.5 µM (top of the series)) is -0.711% (inactive). Further, the max response in test [3] (setting [10]) was 15.6%; in test [3] (setting [11]), 12.1%. Besides, the Potency entry in test [4] and in test [6] was “inactive” throughout.

With `NC(Cc1ccc(Cl)cc1)C(=O)O` (configuration not stated), the activity change, negative = inhibition in test [3] (at 57.5 µM (top of the series)) was 7.45% (inactive). Also, the max response was determined as 16.7% in test [3] (setting [10]) and 25.4% in test [3] (setting [11]). Moreover, the Potency result in test [4], in [7], in test [8] and in [9] was “inactive” throughout. In addition, in test [5], the result was inactive.

Consider `CC(=O)Oc1cc(C(C)C)c(OCCN(C)C)cc1C`, for which the outcome in test [1], in test [2] and in test [5] was inactive. For the same compound, in test [3] (at 25.7 µM (top of the series)), the activity change, negative = inhibition was -0.785% (inactive). Further, the max response in test [3] (setting [10]) was -9.94%; in [3] (setting [11]), -5.49%. Further, the Potency entry in test [4], in [6] and in test [9] was “inactive” in each case.

Consider `Nc1c2c(nc3ccccc13)CCCC2O` (configuration not stated), for which the activity change, negative = inhibition in [3] (at 57.5 µM (top of the series)) was 0.679% (inactive) and 0.738% (inactive). Also, the max response is 14.7% and -14.6% in test [3] (setting [10]); 13.3% and -15.3% in test [3] (setting [11]). The Potency result in test [4] and in test [7] was “inactive” in each case. Besides, in test [5], the outcome was inactive.

As to `Cc1nc2sccn2c(=O)c1CCN1CCC(=C(c2ccc(F)cc2)c2ccc(F)cc2)CC1`, the compound was called inactive in test [1], in test [2] and in test [5]. The activity change, negative = inhibition in [3] (at 57.5 µM (top of the series)) was -1.04% (inactive). Besides, the max response in test [3] (setting [10]) turned out to be 26.4%; in test [3] (setting [11]) it was 25.6%. The Potency result in test [4] and in [6] was “inactive” each time. Besides, the Potency in test [7] is 7.08 µM (active); in [8], 10 µM (active); in [9], 11.2 µM (active).

As to `C[N+](C)(C)CCOC(N)=O`, the call in test [1], in test [2] and in test [5] was inactive. Besides, in test [3] (at 25.7 µM (top of the series)), the activity change, negative = inhibition was 1.99% (inactive). For the same compound, the max response in test [3] (setting [10]) came out at 10.4%; in [3] (setting [11]), 11.4%. For the same compound, the Potency result in [4], in [6], in [7], in test [8] and in test [9] was “inactive” in each case.

Regarding `CC(C)[N+](C)(CCOC(=O)C1c2ccccc2Oc2ccccc21)C(C)C`, the compound was called inactive in test [1], in [2] and in [5]. In addition, in [3] (at 25.7 µM (top of the series)), the activity change, negative = inhibition was 0.9% (inactive). The results for the max response in test [3] (setting [10]) and in [3] (setting [11]) were -9.66% and -8.2%, respectively. Moreover, the Potency entry in test [6] was “inactive”. Besides, the Potency in [7] was 12.6 µM (active); in test [8], 10 µM (active); in test [9] it was 3.98 µM (active).

For `CC(=O)OCC1=C(C(=O)O)N2C(=O)[C@@H](NC(=O)Cc3cccs3)[C@H]2SC1`, the Potency result in test [4], in test [6], in test [8] and in test [9] was “inactive” each time. Moreover, in [5], the outcome was inactive.

With `CN(C)C(=O)Oc1cccc([N+](C)(C)C)c1`, the result in [1], in test [2] and in test [5] was inactive. The Potency entry in test [4], in [6], in test [7], in [8] and in test [9] was “inactive” each time.

Take `C(=C\c1ccccc1)/CN1CCN(C(c2ccccc2)c2ccccc2)CC1`: the call in test [1], in [2] and in test [5] was inactive. In test [4], the Potency result is “inactive”. Further, the Potency in [7] is 3.98 µM (active); in test [8] it was 8.91 µM (active).

The record behind these values is PubChem BioAssay (NCATS).
